The structures appear in SMILES notation. Records with an inconclusive call do not appear. Active and inactive are the calls of the source. The calls were made as follows: active = hit-call score of the fitted dose curve at least 0.9, where 1 is the maximum; inconclusive = response in the unintended direction; inactive = score below 0.9.

This is an account of results in PubChem BioAssay (EPA / NIEHS).

Sequence of human Esterase Plasma (ES), BCHE (gene 590) (P06276 whole entry, looked up): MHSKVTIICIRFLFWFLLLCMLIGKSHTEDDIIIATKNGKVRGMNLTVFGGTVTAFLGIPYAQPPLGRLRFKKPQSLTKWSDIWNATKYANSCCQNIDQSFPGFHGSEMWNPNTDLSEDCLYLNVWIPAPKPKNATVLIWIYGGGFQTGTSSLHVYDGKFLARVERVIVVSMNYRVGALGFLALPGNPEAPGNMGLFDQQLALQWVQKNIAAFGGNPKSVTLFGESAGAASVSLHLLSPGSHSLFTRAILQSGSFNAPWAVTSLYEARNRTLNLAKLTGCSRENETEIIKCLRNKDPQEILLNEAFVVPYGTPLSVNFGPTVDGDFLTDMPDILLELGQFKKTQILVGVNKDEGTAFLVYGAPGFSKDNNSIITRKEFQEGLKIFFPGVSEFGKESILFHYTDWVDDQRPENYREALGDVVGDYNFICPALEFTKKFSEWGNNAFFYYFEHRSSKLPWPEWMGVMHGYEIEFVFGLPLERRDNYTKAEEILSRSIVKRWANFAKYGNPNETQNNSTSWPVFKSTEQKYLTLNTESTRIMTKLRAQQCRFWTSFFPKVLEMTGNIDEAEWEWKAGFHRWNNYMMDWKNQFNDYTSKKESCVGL
Sequence of Protein deacetylase HDAC6 (Homo sapiens) (Q9UBN7 whole entry, looked up): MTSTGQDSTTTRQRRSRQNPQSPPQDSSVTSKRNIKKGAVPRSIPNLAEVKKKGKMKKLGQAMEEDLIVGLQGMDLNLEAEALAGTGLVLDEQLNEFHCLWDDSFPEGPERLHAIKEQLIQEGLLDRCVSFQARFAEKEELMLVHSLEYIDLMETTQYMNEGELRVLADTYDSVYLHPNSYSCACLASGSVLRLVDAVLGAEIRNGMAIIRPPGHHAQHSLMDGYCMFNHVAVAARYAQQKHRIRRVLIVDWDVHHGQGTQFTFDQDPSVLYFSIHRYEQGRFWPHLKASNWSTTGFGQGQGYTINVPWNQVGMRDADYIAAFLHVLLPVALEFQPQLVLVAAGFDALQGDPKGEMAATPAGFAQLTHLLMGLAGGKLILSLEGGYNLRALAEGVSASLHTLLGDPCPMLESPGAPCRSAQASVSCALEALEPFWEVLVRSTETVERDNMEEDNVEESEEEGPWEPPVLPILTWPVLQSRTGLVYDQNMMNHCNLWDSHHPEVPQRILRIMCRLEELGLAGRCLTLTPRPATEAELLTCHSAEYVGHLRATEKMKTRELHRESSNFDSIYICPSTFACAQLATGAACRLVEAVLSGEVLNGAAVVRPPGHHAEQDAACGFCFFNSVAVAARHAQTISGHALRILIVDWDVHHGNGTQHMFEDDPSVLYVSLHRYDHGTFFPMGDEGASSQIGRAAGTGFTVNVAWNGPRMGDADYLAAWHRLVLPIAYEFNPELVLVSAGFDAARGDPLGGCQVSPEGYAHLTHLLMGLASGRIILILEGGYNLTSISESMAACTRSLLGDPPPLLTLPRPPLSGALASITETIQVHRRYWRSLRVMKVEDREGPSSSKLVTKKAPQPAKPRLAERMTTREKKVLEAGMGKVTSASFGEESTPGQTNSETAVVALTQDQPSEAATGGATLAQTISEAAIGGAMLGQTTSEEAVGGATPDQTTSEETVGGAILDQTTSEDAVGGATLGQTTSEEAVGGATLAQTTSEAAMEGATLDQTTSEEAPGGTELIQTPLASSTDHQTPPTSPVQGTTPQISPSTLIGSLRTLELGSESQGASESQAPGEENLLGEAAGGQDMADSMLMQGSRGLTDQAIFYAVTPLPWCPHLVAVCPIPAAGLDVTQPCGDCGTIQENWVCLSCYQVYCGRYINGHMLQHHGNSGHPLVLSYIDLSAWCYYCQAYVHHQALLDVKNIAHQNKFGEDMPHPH
Sequence of human Elastase, ELANE (gene 1991) (P08246 whole entry, looked up): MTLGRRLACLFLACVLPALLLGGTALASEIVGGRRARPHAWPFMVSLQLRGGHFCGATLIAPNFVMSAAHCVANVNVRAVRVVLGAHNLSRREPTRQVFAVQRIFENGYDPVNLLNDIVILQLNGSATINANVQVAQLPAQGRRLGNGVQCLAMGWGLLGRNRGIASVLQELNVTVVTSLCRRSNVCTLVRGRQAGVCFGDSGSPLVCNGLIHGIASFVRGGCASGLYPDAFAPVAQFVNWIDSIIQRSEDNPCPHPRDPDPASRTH

The target of the first assay is human Dual Specificity Protein Phosphatase 3 (DUSP3), DUSP3 (gene 1845) (UniProt P51452). Put plainly: NVS_ENZ_hDUSP3: NovaScreen (NVS) Enzymatic Assay for human Dual Specificity Protein Phosphatase 3 (DUSP3) (AID 2283152). Put shortly: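 Cell-free fluorescence-intensity enzyme activity assay with recombinant protein and substrate; loss of signal fitted relative to DMSO baseline. Primary screen in duplicate at 25 uM, actives then run in concentration series; measured 0 h after dosing.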
Sequence of human Dual Specificity Protein Phosphatase 3 (DUSP3), DUSP3 (gene 1845) (P51452 whole entry, looked up): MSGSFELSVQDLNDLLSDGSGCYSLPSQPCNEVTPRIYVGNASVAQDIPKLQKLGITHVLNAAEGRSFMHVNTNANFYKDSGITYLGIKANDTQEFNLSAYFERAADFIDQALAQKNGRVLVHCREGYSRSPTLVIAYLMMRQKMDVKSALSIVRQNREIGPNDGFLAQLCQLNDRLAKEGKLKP
In the case of `COP(=S)(OC)Oc1ccc(S(=O)(=O)N(C)C)cc1`, the half-maximal activity concentration (AC50) was 7.43 µM (active).

In the case of `O=C(O)C(F)(F)C(F)(F)C(F)(F)C(F)(F)C(F)(F)C(F)(F)C(F)(F)C(F)(F)C(F)(F)C(F)(F)F`, the concentration at half-maximal activity (AC50) is 2.72 µM (active).

Regarding `CCOP(=S)(OCC)SCSP(=S)(OCC)OCC`, the concentration at half-maximal activity (AC50) is 6.76 µM (active).

`COP(=S)(OC)Oc1c(Cl)cc(C)cc1Cl`: the half-maximal activity concentration (AC50) is 20.9 µM (active).

`COc1cc(-c2ccc(N)c(OC)c2)ccc1N`: the AC50 was 7.49 µM (active).

Consider `CCOP(=S)(OCC)Oc1nc(Cl)c(Cl)cc1Cl`, for which the AC50 is 6.51 µM (active).

For `Nc1ncc([N+](=O)[O-])s1`, the AC50 was 2.36 µM (active).

Turning to `C=C(C)C(=O)[O][Sn]([CH2]CCC)([CH2]CCC)[CH2]CCC`, the AC50 is 10.9 µM (active).

For `Nc1cccc2ccccc12`, the AC50 was 17 µM (active).

Regarding `ClC1(Cl)C2(Cl)C3(Cl)C4(Cl)C(Cl)(Cl)C5(Cl)C3(Cl)C1(Cl)C5(Cl)C24Cl` (centres undefined), the outcome was inactive.

For `COP(=S)(OC)Oc1cc(Cl)c(Cl)cc1Cl`, the AC50 is 11.8 µM (active).

In another assay the target is human Elastase, ELANE (gene 1991) (UniProt P08246). Put plainly: NVS_ENZ_hElastase: NovaScreen (NVS) Enzymatic Assay for human Elastase (AID 2283153). As to the method:
NVS_ENZ_hElastase is a biochemical, single-readout assay that uses extracted gene-proteins from Human neutrophils in a cell-free assay. Measurements were taken 1.5 hours after chemical dosing in a 96-well plate.NVS_ENZ_hElastase is one of one assay component(s) measured or calculated from the NVS_ENZ_hElastase assay. It is designed to make measurements of enzyme activity, a form of enzyme reporter, as detected with absorbance signals by Spectrophotometry technology.Data from the assay component NVS_ENZ_hElastase was analyzed into 1 assay endpoint. This assay endpoint, NVS_ENZ_hElastase, was analyzed in the positive analysis fitting direction relative to DMSO as the negative control and baseline of activity. Using a type of enzyme reporter, loss-of-signal activity can be used to understand changes in the enzymatic activity as they relate to the gene ELANE. Furthermore, this assay endpoint can be referred to as a primary readout, because this assay has produced multiple assay endpoints where this one serves a enzymatic activity function. To generalize the intended target to other relatable targets, this assay endpoint is annotated to the protease intended target family, where the subfamily is serine protease.
Binding assays used specific radioligands (tritiated, iodinated) with non-radioactive competitive displacement ligands in agonist or antagonist protocols (as indicated) and various reference compounds and inhibitors to titrate specific binding to receptors and transporters. Most enzyme assays (CYPs, kinases, phosphatases, proteases, HDACs) used recombinant protein and specific substrates (fluorescence mostly, some colorimetric and radioactive) and inhibitors, followed by a biochemical separation of substrate and product. All assays for the biochemical HTS were initially run in duplicate at a single concentration (10 uM for CYP450 assays and 25 uM for all others). Assay-chemical combinations meeting a pre-defined threshold (e.g., 30% inhibition and other criteria defined below) were then run in singleton concentration-response format with maximum concentration of 20 uM for CYPs and 50 uM for all others. Each assay was run with positive and negative controls, and concurrent controls on every plate. The follow-up (secondary) screen tested active chemical-pairs in concentration series, as well as a few additional assays not tested in the primary screen, some selected negative inactives, and several cases re-run in the concentration series for confirmatory purposes.
For `O=C(O)C(F)(F)C(F)(F)C(F)(F)C(F)(F)C(F)(F)C(F)(F)C(F)(F)C(F)(F)C(F)(F)C(F)(F)F`, the AC50 was 13.5 µM (active).

For the compound `COc1cc(-c2ccc(N)c(OC)c2)ccc1N`, the concentration at half-maximal activity (AC50) was 20.5 µM (active).

Take `Cn1sc(Cl)cc1=O`: the compound was classed as inactive.

On to `C=C(C)C(=O)[O][Sn]([CH2]CCC)([CH2]CCC)[CH2]CCC`, for which the compound was classed as inactive.

Consider `ClC1(Cl)C2(Cl)C3(Cl)C4(Cl)C(Cl)(Cl)C5(Cl)C3(Cl)C1(Cl)C5(Cl)C24Cl` (centres undefined), for which the AC50 was 1.1 µM (active).

A further assay addresses human Esterase Plasma (ES), BCHE (gene 590) (UniProt P06276). Briefly: NVS_ENZ_hES: NovaScreen (NVS) Enzymatic Assay for human Esterase Plasma (ES) (AID 2283157). The method in brief: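 Primary single-concentration screen at 25 uM in duplicate, then concentration-response to a 50 uM top dose. Human plasma esterase activity detected colorimetrically after 0.25 h incubation, with DMSO as baseline.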
Regarding `COP(=S)(OC)Oc1ccc(S(=O)(=O)N(C)C)cc1`, the concentration at half-maximal activity (AC50) was 20 µM (active).

`O=C(O)C(F)(F)C(F)(F)C(F)(F)C(F)(F)C(F)(F)C(F)(F)C(F)(F)C(F)(F)C(F)(F)C(F)(F)F`: the call was inactive.

Take `CC(=O)[O][Hg][c]1ccccc1`: the outcome was inactive.

With `CCN1CCC2(CC1)COc1cc3c(cc12)N(C(=O)c1ccc(-c2ccc(-c4nnc(C)o4)cc2C)cc1)CC3`, the AC50 is 28.3 µM (active).

As to `CCC(=O)C(CC(C)N(C)C)(c1ccccc1)c1ccccc1` (centres undefined), the AC50 is 15.6 µM (active).

`CCOP(=S)(OCC)SCSP(=S)(OCC)OCC`: the result was inactive.

`Cn1sc(Cl)cc1=O`: the result was inactive.

In the case of `CCOP(=S)(OCC)Oc1nc(Cl)c(Cl)cc1Cl`, the concentration at half-maximal activity (AC50) is 25 µM (active).

The target of the next assay is human Ephrin type-A Receptor 1 (EphA1), EPHA1 (gene 2041) (UniProt P21709). Put plainly: NVS_ENZ_hEphA1: NovaScreen (NVS) Enzymatic Assay for human Ephrin type-A Receptor 1 (EphA1) (AID 2283158).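 Also: activity is signal loss versus DMSO meaning EphA1 kinase inhibition.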 The method in brief: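 Recombinant kinase, fluorescent substrate, mobility-shift separation, fluorescence read at 1 h. Single-point duplicates at 25 uM; hits (e.g., ≥30% inhibition) run singleton concentration-response, max 50 uM. DMSO = negative control/baseline.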
Sequence of human Ephrin type-A Receptor 1 (EphA1), EPHA1 (gene 2041) (P21709 whole entry, looked up): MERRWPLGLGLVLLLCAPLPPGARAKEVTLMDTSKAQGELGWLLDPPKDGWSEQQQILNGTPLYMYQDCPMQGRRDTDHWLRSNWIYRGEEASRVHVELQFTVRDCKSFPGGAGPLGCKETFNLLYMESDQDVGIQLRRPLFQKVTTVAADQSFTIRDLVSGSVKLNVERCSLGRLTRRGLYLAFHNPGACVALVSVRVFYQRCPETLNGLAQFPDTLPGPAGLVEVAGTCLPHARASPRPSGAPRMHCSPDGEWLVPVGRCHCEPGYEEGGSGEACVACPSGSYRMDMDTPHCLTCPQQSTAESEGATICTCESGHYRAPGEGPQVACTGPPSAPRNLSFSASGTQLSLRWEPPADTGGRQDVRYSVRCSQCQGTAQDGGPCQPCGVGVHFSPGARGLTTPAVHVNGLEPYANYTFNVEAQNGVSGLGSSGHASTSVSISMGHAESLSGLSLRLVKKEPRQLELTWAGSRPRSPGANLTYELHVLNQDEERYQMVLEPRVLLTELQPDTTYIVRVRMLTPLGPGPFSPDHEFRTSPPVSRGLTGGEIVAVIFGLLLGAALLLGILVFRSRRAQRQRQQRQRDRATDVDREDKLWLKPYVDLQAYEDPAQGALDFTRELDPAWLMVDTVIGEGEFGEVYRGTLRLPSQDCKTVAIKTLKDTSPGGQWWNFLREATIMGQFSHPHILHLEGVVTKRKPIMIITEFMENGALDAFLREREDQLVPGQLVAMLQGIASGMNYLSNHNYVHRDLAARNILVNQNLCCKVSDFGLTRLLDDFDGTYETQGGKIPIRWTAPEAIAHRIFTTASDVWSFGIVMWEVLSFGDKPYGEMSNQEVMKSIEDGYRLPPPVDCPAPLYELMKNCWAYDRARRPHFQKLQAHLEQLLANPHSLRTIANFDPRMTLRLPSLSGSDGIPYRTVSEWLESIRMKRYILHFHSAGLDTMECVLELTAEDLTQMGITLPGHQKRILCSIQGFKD
On to `COc1cc2c(cc1OC)[C@@]13CCN4CC5=CCO[C@H]6CC(=O)N2[C@H]1[C@H]6[C@H]5C[C@H]43`, for which the call was inactive.

For `CCCCCCCCC(=O)NCc1ccc(O)c(OC)c1`, the call was inactive.

For `COP(=S)(OC)Oc1c(Cl)cc(C)cc1Cl`, the call was inactive.

For the compound `COc1cccc(C=O)c1`, the compound was called inactive.

As to `O=[N+]([O-])c1ccc2c3c(cccc13)CC2`, the call was inactive.

In the case of `CCc1ccccc1N`, the compound was classed as inactive.

On to `Nc1cccc(Cl)c1`, for which the outcome was inactive.

As to `CC(Br)C(=O)O` (centres undefined), the compound was classed as inactive.

On to `C(=NC1CCCCC1)=NC1CCCCC1`, for which the compound was classed as inactive.

In the case of `Nc1ccc(-c2ccc(N)c(Cl)c2)cc1Cl`, the AC50 was 1.28 µM (active).

As to `NC(=S)Nc1ccccc1`, the AC50 is 41.6 µM (active).

Turning to `COP(=S)(OC)Oc1cc(Cl)c(Cl)cc1Cl`, the compound was classed as inactive.

The target of another assay is Protein deacetylase HDAC6 (Homo sapiens) (UniProt Q9UBN7). Briefly: NVS_ENZ_hHDAC6: NovaScreen (NVS) Enzymatic Assay for human Histone Deacetylase 6 (HDAC6) (AID 2283164). The method in brief:
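Concentration-response runs up to 50 uM followed a duplicate 25 uM single-point screen. Deacetylase activity of recombinant human HDAC6 read by fluorescence after 1 h, with mobility-shift separation of substrate and product; DMSO as baseline.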
With `CC(=O)[O][Hg][c]1ccccc1`, the AC50 was 2.32 µM (active).

As to `O=C1C2(Cl)C3(Cl)C4(Cl)C(Cl)(Cl)C5(Cl)C3(Cl)C1(Cl)C5(Cl)C24Cl` (centres undefined), the compound was called inactive.

For `C[C@]12CCC(=O)C[C@@H]1CC[C@@H]1[C@@H]2CC[C@]2(C)[C@@H](O)CC[C@@H]12`, the call was inactive.

For orientation: AC50 means the midpoint of the concentration-response curve, whichever way the signal moves.
